Shown are actives, neighbours in structure and some others; about 11% of the full set was active somewhere.
AMA1-RON2 inh – qHTS for Inhibitors of AMA1-RON; Towards Development of Antimalarial Drug Lead: Primary Screen. Plasmodium falciparum AMA1 (3D7) - RON2 peptide interaction. AlphaScreen AMA1-biotinylated RON2 peptide binding. Potency, µM (highest dose often 58.2 µM), without a hit: at the highest dose activity change, negative = inhibition, most hits filed as inhibitors. 360,000 compounds, 0.2% hits. AID 720542, 2013;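 also: 0% = vehicle wells and -100% = peptide control; nearly all actives have a fitted effect of over 45% in size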
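AMA1 (3D7) with his tag at 25 nM final met compounds first, then biotinylated RON2 peptide at 25 nM; detection used donor plus acceptor beads, 10 µg/mL apiece, read by AlphaScreen after 30 min at room temperature.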
Pf growth 48h – Primary qHTS for delayed death inhibitors of the malarial parasite plastid, 48 hour incubation. P. falciparum luciferase growth in erythrocytes, 48 h. Potency, µM (top dose mostly 28.7 µM), without a hit: at the top dose activity change, negative = inhibition, most hits filed as inhibitors. AID 504832, 2011. 310,000 compounds, 5.9% hits
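First compound was added to culture medium, then infected red cells at 0.1% parasitemia and 2% hematocrit (final). After incubation at 37 C under 5% CO2, luciferase detection reagent was dispensed and light output recorded.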
HCV inhibitor – qHTS Assay for Inhibitors of Hepatitis C Virus (HCV). Huh7.5.1 HCVcc-Cre infection, luciferase reporter, 44 h. Potency, µM (titrated, usually from 41.8 µM), for the others: at the top dose activity change, negative = inhibition, usual class: inhibitors. AID 651820, 2012. 340,000 compounds, 3.4% hits
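Whole-lifecycle infectious HCVcc-Cre system; cells 1,000/well, compound then virus (~0.5 moi) added 4 h after plating, 44 h culture. Luciferase read 15 sec following 15 min substrate incubation, room temp.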
Pf growth 96h – Primary qHTS for delayed death inhibitors of the malarial parasite plastid, 96 hour incubation; 320,000 compounds, 6.9% hits; P. falciparum luciferase reporter growth, 96 h; AID 504834, 2011; Potency, µM (series often up to 28.7 µM), for inactives: top-dose activity change, negative = inhibition, usual class: inhibitors
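Plates of compound plus infected erythrocytes (2% hematocrit, 0.05% parasitemia final) incubate 96 hours, 37 C, 5% CO2. Detection reagent added; reduced luminescence from the parasites' luciferase reporter flags inhibition.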
Starred values were filed as active, the others as inactive; i = inactive; ? = inconclusive; / = no result given; [ ] = remark or other dose. Calls follow the shape of the dose curve; as a rule, active = well fitted curve in the direction sought with a large enough effect; inconclusive = small, poorly fitted or top-dose-only effect, or another doubt; inactive = no such curve, though single readings can be large; an effect the other way counts as inactive or inconclusive. Unless noted, % is scaled to controls: 0 for no effect and ±100 for the full control effect; potency is read from the fitted curve at half-maximal effect.

SMILES	AMA1-RON2 inh	Pf growth 48h	HCV inhibitor	Pf growth 96h
N#Cc1ccccc1OCC(=O)Nc1cccc(S(=O)(=O)N2CCCCCC2)c1	-7%	13µM*	?	?
COc1ccc(Nc2nc(-c3cccs3)nc3ccccc23)cc1S(=O)(=O)N1CCOCC1	-9%	/	2.8µM*	/
CCCNC(=O)C1(C)CCCN(C(=O)c2ccc(OC(F)F)cc2)C1 (stereo not given)	12%	/	/	/
CCOC(=O)N1CCN(C(=O)c2cccc(N3C(=O)NC4CC3(C)Oc3ccccc34)c2)CC1 (stereo not given)	-10%	-15%	19%	1.9µM*
CCCC(=O)NC(c1ccc(OC)c(OC)c1)c1c(O)ccc2ccccc12 (stereo not given)	-9%	?	/	?
COc1ccc(Cn2nnnc2C(c2ccccc2Cl)N2CCN(C)CC2)cc1 (stereo not given)	2%	-17%	-10%	117%
CC1=C(C(=O)OC2CCCCCC2)C(c2ccc(C)o2)C2=C(CCCC2=O)N1 (stereo not given)	1%	?	?	92%
COc1ccc(CN2CCN(C(=O)c3ccc(S(=O)(=O)N4CCCCCC4)cc3)CC2)cc1F	-5%	13µM*	?	?
CCOC(=O)N1CCN(C(=O)Cn2nc(C)c3sc4ccccc4c3c2=O)CC1	1%	?	16%	10µM*
O=C(NCc1cccc(F)c1)C1CCC(=O)N(CCc2cccc(F)c2)C1 (stereo not given)	8%	-17%	0%	31%
Cc1cccc(-c2nc3ccc(C(=O)N4CCC5(CC4)OCCO5)cc3nc2-c2cccc(C)c2)c1	-6%	10µM*	?	?
Cc1ccc(C(=O)N2CCN(Cc3ccc4c(c3)OCO4)CC2)cc1S(=O)(=O)N1CCOCC1	0%	?	?	10µM*
CC(=O)c1ccc(C(=O)N2CCCC(C(=O)c3cc(F)ccc3F)C2)s1 (stereo not given)	-6%	-2%	-2%	3%
COC(=O)c1ccc(OCC2c3cc(OC)c(OC)cc3CCN2C(=O)c2ccco2)cc1 (stereo not given)	-14%	15µM*	?	?
O=[N+]([O-])c1cc([N+](=O)[O-])c(Oc2ccc(Cl)c3cccnc23)cc1NN1CCCCC1	-17%	?	7%	1.5µM*
CC1CC(C)CN(C(=O)COC(=O)CCCN2C(=O)c3cccc4cccc(c34)C2=O)C1 (stereo not given)	6%	-7%	-4%	6%
Cc1cccc(C)c1Nc1nnc(SCC(=O)c2ccc3c(c2)NC(=O)CO3)s1	11%	-6%	-5%	?
O=C(CN1CCC(NC(=O)c2ccco2)CC1)Nc1cccc2ccccc12	-8%	?	3%	10µM*
Cc1ccc2c(c1)N(C(=O)CSc1nncn1C)C(C)(C)c1ssc(=S)c1-2	?	?	10µM*	/
O=C(CSc1nnc2c(n1)[nH]c1ccc(F)cc12)NC1CC1	13%	21%	6%	3.3µM*
COc1cccc(Oc2nc(-c3ccncc3)nc3ccccc23)c1	-12%	?	?	?
O=C(NCCC1=CCCCC1)C1CCC(CNc2c(N3CCCC3)c(=O)c2=O)CC1 (stereo not given)	1%	?	36%	?
Cc1ccc(N=C(N)N=C(N)N)c(C)c1	37%	?	8%	?
O=C(Cn1nc(CNc2ccc(Cl)cc2)[n+]2c1CCCCC2)c1ccc(Br)cc1	-17%	0.93µM*	41%	?
Cc1ccc(NC(=O)C2CCC(CNC(=O)[C@@H]3Cc4ccccc4CN3)CC2)cc1 (stereo not given in full)	6%	?	8%	?
SMILES	AMA1-RON2 inh	Pf growth 48h	HCV inhibitor	Pf growth 96h
S=C(NCCc1ccccc1)N1CCc2ccccc2C1	-3%	80%	7%	?
O=C(NC1CCCCCC1)C1c2ccccc2C(=O)N1CCCN1CCOCC1 (stereo not given)	-4%	-12%	15%	13µM*
Cc1cc(C)nc(NC(=NCCc2c[nH]c3ccccc23)NC(=O)Nc2ccccc2)n1	0%	5.2µM*	?	4.7µM*
C[C@H]1COC(=O)[C@@H](CC(=O)OC(C)(C)C)C/C=C\C[C@@H](CC(=O)N(CCO)Cc2ccccc2)C(=O)N1	14%	/	-4%	/
COc1ccc(S(=O)(=O)N(CC(C)C)CC(C)C)c2cccnc12	-6%	/	-9%	24%
COc1ccc2cc(C3c4cc(OC)c(OC)cc4CCN3C(=O)c3ccco3)c(=O)[nH]c2c1 (stereo not given)	-17%	5.2µM*	-5%	26%
COc1cccc(-c2cn(C[C@H]3CC[C@@H]([C@@H]4CC[C@H](Cn5cc(-c6cccc(OC)c6)nn5)O4)O3)nn2)c1	-7%	?	-11%	7.4µM*
O=C(Cn1cc2c(n1)CCCC2)N1CCc2ccccc21	-6%	20%	7%	-3%
O=C(COC(=O)c1c2c(nc3ccccc13)CCCC2)c1cccs1	-10%	?	?	?
COc1ccc(-c2cc(-c3nnc(-c4ccncc4)o3)c3ccccc3n2)cc1	-1%	?	0%	9.3µM*
Cn1c(=O)c2c(nc(NCCCN3CCOCC3)n2Cc2ccc(Cl)cc2)n(C)c1=O	-1%	33%	-7%	11%
Cc1ccc(NC(=O)c2cc(-c3cc(C)c(C)cc3O)n[nH]2)cc1C	39%	2.1µM*	19%	2.6µM*
O=C(Nc1ccc(Cl)cc1)c1cccc(S(=O)(=O)Nc2ccccn2)c1	-5%	12%	/	13µM*
CCOC(=O)c1ccc(N2C(=O)C3CCCN3C2=S)cc1 (stereo not given)	35µM*	?	-6%	?
O=C(O)c1ccsc1Cc1cccs1	-1%	/	/	/
O=C(c1c(F)cccc1F)N1CCN(c2ccccc2F)CC1	7%	6%	5%	-7%
Cc1cc(S(=O)(=O)NC(C)C)ccc1OCC(=O)N1CCN(Cc2ccc3c(c2)OCO3)CC1	9%	?	?	8%
O=C(CCCn1c(SCC(=O)Nc2ccccc2Cl)nc2ccccc2c1=O)NCC1CCCO1 (stereo not given)	2%	?	?	-3%
Oc1ccc(C23CCCC2C2(CCCC2)c2ccc(O)cc2O3)c(O)c1 (stereo not given)	-2%	?	10µM*	?
COc1cc(OC)cc(Oc2ccc(S(=O)(=O)N3CCCCC3)cc2[N+](=O)[O-])c1	-3%	8.3µM*	?	?
CCOC(=O)C1CCN(S(=O)(=O)c2ccc3c(c2)CC(=O)N3)CC1	1%	12µM*	20%	0%
CC(C)(C)C(=O)OCOP(=O)(COCCn1cnc2c(N)ncnc21)OCOC(=O)C(C)(C)C	/	15µM*	/	6.7µM*
Cc1cc(C)cc(NC(=O)[C@H](Cc2c[nH]c3ccccc23)NC(=O)[C@@H]2Cc3ccccc3CN2)c1	40%	9.3µM*	?	?
O=C(NCCN1C(=O)S/C(=C\c2cccnc2)C1=O)c1cc(S(=O)(=O)N2CCOCC2)ccc1F	-5%	-6%	-10%	-6%

High-throughput results as filed in PubChem BioAssay.
